# Measurements taken from paper PMC7862700, “An all-to-all approach to the identification of sequence-specific readers for epigenetic DNA modifications on cytosine”.
# Tests used:
# Assay in all cases: DAPPL (digital affinity profiling via proximity ligation, sequencing); 10 mM Tris-HCl pH 7.5, 50 mM NaCl, 1 mM DTT, 4% glycerol, room temperature, 30 min; GST-TFs on glutathione beads, 16-mer random dsDNA library, 0.1% formaldehyde crosslink after washing; high values mean tight binding
# Settings in all cases: protein: recombinant; tags: N-terminal GST; dsDNA, one strand shown
# ERF = target: T1, ERF (Homo sapiens, UniProt P50548 1-548)
# T1 sequence: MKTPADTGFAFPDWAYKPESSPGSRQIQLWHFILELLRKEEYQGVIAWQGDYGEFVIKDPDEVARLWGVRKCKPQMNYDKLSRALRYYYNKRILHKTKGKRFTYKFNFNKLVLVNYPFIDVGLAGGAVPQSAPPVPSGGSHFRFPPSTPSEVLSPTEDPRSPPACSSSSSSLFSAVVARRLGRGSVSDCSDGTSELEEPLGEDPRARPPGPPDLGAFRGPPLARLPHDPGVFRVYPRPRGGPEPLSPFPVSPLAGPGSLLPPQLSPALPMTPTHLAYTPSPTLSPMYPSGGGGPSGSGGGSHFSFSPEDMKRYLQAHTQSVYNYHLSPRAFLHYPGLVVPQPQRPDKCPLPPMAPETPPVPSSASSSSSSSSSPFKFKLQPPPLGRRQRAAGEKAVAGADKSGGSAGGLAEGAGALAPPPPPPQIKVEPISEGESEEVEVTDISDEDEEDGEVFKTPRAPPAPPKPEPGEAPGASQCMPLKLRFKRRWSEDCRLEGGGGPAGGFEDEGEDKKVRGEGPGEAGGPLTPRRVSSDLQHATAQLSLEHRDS
# Method in brief: (§1)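 Sequencing on an Illumina NextSeq500 followed washing, crosslinking with 0.1% formaldehyde, proximity ligation (BsaI/T4 ligase, 1 h, 37 °C) and PCR amplification of pools that had been incubated for 30 min at room temperature with 200 nmole of a random double-stranded 16-mer DNA library in Tris/NaCl/DTT/glycerol buffer. Each pool held DNA-barcoded human transcription factors, expressed in yeast as GST fusions and captured on glutathione beads, plus a tag-only sample. Binding signal is a hexamer's read frequency for a factor divided by its frequency in the tag-only sample.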
# ETV3L = target: T2, ETV3L (Homo sapiens, UniProt Q6ZN32 1-361)
# T2 sequence: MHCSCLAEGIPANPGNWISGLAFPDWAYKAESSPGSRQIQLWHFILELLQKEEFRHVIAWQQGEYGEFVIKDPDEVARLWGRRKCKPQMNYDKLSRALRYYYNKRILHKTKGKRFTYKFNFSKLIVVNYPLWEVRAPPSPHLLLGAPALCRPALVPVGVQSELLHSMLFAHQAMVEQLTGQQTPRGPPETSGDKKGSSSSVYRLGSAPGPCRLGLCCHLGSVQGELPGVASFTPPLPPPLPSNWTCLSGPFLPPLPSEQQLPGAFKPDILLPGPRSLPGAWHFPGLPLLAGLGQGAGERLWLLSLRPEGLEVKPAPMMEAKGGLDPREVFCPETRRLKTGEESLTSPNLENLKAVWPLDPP
# Method in brief: as §1
# ETS2 = target: T3, ETS2 (Homo sapiens, UniProt P15036 1-469)
# T3 sequence: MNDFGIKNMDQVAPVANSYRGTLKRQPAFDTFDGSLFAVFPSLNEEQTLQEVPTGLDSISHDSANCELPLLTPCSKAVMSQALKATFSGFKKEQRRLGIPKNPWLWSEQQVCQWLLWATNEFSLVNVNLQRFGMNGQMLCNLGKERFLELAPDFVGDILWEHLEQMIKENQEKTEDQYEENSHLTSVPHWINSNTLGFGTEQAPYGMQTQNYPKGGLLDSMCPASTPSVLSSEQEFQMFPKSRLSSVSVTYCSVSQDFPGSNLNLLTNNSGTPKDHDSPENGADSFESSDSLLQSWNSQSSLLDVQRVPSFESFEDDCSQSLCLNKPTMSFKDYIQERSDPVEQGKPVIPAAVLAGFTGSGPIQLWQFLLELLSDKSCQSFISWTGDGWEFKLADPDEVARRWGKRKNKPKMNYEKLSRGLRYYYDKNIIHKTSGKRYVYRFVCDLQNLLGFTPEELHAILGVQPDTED
# Method in brief: as §1
# SPDEF = target: T4, SPDEF (Homo sapiens, UniProt O95238 1-335)
# T4 sequence: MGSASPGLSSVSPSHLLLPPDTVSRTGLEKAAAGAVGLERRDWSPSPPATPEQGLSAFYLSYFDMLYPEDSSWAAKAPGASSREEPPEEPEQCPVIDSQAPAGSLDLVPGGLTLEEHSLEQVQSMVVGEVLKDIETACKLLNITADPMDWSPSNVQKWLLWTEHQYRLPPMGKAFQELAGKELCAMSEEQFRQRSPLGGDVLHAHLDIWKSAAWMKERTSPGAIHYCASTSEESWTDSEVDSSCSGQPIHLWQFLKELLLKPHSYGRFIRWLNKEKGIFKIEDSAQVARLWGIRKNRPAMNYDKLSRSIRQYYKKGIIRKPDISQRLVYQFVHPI
# Method in brief: as §1
# ETV7 = target: T5, ETV7 (Homo sapiens, UniProt Q9Y603 1-341)
# T5 sequence: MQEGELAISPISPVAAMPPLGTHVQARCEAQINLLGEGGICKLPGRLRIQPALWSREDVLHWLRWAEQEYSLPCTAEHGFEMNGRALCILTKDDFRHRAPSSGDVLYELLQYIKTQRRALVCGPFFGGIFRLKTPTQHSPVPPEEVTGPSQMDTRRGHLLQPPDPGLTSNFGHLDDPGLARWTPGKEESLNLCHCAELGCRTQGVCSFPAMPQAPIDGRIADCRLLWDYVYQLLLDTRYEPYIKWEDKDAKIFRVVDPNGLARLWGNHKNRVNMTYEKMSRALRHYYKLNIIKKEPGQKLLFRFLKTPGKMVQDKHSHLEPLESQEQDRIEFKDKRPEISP
# Method in brief: as §1
# ELF5 = target: T6, ELF5 (Homo sapiens, UniProt Q9UKW6-2 1-255)
# T6 sequence: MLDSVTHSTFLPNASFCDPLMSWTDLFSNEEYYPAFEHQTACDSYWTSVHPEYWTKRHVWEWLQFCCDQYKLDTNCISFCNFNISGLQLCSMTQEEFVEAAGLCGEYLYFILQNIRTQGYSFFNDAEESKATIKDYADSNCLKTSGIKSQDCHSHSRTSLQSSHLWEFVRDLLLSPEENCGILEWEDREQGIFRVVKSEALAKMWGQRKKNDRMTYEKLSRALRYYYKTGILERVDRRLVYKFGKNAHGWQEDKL
# Method in brief: as §1
# ETV3 = target: T7, ETV3 (Homo sapiens, UniProt P41162-2 1-143)
# T7 sequence: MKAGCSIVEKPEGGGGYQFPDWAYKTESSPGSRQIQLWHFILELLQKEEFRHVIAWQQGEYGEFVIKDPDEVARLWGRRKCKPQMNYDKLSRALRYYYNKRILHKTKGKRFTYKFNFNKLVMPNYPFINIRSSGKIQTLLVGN
# Method in brief: as §1
# ETV6 = ETV6 (Homo sapiens, UniProt P41212 1-452)
# ETV6, sequence (P41212 whole entry): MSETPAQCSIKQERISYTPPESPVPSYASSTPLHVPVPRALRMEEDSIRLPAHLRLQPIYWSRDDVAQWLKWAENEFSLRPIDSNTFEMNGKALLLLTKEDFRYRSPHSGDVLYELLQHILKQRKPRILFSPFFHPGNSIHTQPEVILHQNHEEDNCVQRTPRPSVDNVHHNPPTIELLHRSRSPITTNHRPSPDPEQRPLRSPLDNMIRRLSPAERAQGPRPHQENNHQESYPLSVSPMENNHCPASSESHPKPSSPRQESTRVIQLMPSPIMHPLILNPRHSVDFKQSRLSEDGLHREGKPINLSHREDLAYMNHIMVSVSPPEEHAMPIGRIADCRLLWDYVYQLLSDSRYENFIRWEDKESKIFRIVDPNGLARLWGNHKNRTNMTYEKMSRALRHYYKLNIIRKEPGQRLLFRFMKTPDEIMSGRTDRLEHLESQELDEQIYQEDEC
# Method in brief: as §1
sequence,measurement,setting,value
CCTCTC,binding signal,ERF,"1.4 fold enrichment (6-mer frequency, TF over GST control)"
same,binding signal,ETV3L,"1.41 fold enrichment (6-mer frequency, TF over GST control)"
same,binding signal,ETS2,"1.34 fold enrichment (6-mer frequency, TF over GST control)"
same,binding signal,SPDEF,"1.39 fold enrichment (6-mer frequency, TF over GST control)"
same,binding signal,ETV7,"1.44 fold enrichment (6-mer frequency, TF over GST control)"
same,binding signal,ELF5,"1.41 fold enrichment (6-mer frequency, TF over GST control)"
same,binding signal,ETV3,"1.44 fold enrichment (6-mer frequency, TF over GST control)"
same,binding signal,ETV6,"1.5 fold enrichment (6-mer frequency, TF over GST control)"
GTTACT,binding signal,ERF,"1.24 fold enrichment (6-mer frequency, TF over GST control)"
same,binding signal,ETV3L,"1.1 fold enrichment (6-mer frequency, TF over GST control)"
same,binding signal,ETS2,"1.21 fold enrichment (6-mer frequency, TF over GST control)"
same,binding signal,SPDEF,"1.18 fold enrichment (6-mer frequency, TF over GST control)"
same,binding signal,ETV7,"1.25 fold enrichment (6-mer frequency, TF over GST control)"
same,binding signal,ELF5,"1.17 fold enrichment (6-mer frequency, TF over GST control)"
same,binding signal,ETV3,"1.28 fold enrichment (6-mer frequency, TF over GST control)"
same,binding signal,ETV6,"1.21 fold enrichment (6-mer frequency, TF over GST control)"
ATACTG,binding signal,ERF,"1.14 fold enrichment (6-mer frequency, TF over GST control)"
same,binding signal,ETV3L,"1.23 fold enrichment (6-mer frequency, TF over GST control)"
same,binding signal,ETS2,"1.1 fold enrichment (6-mer frequency, TF over GST control)"
same,binding signal,SPDEF,"1.18 fold enrichment (6-mer frequency, TF over GST control)"
same,binding signal,ETV7,"1.09 fold enrichment (6-mer frequency, TF over GST control)"
same,binding signal,ELF5,"1.07 fold enrichment (6-mer frequency, TF over GST control)"
same,binding signal,ETV3,"1.12 fold enrichment (6-mer frequency, TF over GST control)"
same,binding signal,ETV6,"1.07 fold enrichment (6-mer frequency, TF over GST control)"
GATGGT,binding signal,ERF,"1.22 fold enrichment (6-mer frequency, TF over GST control)"
same,binding signal,ETV3L,"1.19 fold enrichment (6-mer frequency, TF over GST control)"
same,binding signal,ETS2,"1.13 fold enrichment (6-mer frequency, TF over GST control)"
same,binding signal,SPDEF,"1.04 fold enrichment (6-mer frequency, TF over GST control)"
same,binding signal,ETV7,"1.06 fold enrichment (6-mer frequency, TF over GST control)"
same,binding signal,ELF5,"1.08 fold enrichment (6-mer frequency, TF over GST control)"
same,binding signal,ETV3,"1.12 fold enrichment (6-mer frequency, TF over GST control)"
same,binding signal,ETV6,"1.1 fold enrichment (6-mer frequency, TF over GST control)"
TGTCCA,binding signal,ERF,"1.09 fold enrichment (6-mer frequency, TF over GST control)"
same,binding signal,ETV3L,"1.2 fold enrichment (6-mer frequency, TF over GST control)"
same,binding signal,ETS2,"1.14 fold enrichment (6-mer frequency, TF over GST control)"
same,binding signal,SPDEF,"1.13 fold enrichment (6-mer frequency, TF over GST control)"
same,binding signal,ETV7,"1.18 fold enrichment (6-mer frequency, TF over GST control)"
same,binding signal,ELF5,"1.05 fold enrichment (6-mer frequency, TF over GST control)"
same,binding signal,ETV3,"1.13 fold enrichment (6-mer frequency, TF over GST control)"
same,binding signal,ETV6,"1.12 fold enrichment (6-mer frequency, TF over GST control)"
TGAATG,binding signal,ERF,"1.14 fold enrichment (6-mer frequency, TF over GST control)"
same,binding signal,ETV3L,"1.2 fold enrichment (6-mer frequency, TF over GST control)"
same,binding signal,ETS2,"1.25 fold enrichment (6-mer frequency, TF over GST control)"
same,binding signal,SPDEF,"1.28 fold enrichment (6-mer frequency, TF over GST control)"
same,binding signal,ETV7,"1.21 fold enrichment (6-mer frequency, TF over GST control)"
same,binding signal,ELF5,"1.21 fold enrichment (6-mer frequency, TF over GST control)"
same,binding signal,ETV3,"1.2 fold enrichment (6-mer frequency, TF over GST control)"
same,binding signal,ETV6,"1.22 fold enrichment (6-mer frequency, TF over GST control)"
ACTCCC,binding signal,ERF,"1.44 fold enrichment (6-mer frequency, TF over GST control)"
same,binding signal,ETV3L,"1.19 fold enrichment (6-mer frequency, TF over GST control)"
same,binding signal,ETS2,"1.27 fold enrichment (6-mer frequency, TF over GST control)"
same,binding signal,SPDEF,"1.32 fold enrichment (6-mer frequency, TF over GST control)"
same,binding signal,ETV7,"1.31 fold enrichment (6-mer frequency, TF over GST control)"
same,binding signal,ELF5,"1.38 fold enrichment (6-mer frequency, TF over GST control)"
same,binding signal,ETV3,"1.47 fold enrichment (6-mer frequency, TF over GST control)"
same,binding signal,ETV6,"1.47 fold enrichment (6-mer frequency, TF over GST control)"
TCAAAG,binding signal,ERF,"1.08 fold enrichment (6-mer frequency, TF over GST control)"
same,binding signal,ETV3L,"1.12 fold enrichment (6-mer frequency, TF over GST control)"
same,binding signal,ETS2,"1.12 fold enrichment (6-mer frequency, TF over GST control)"
same,binding signal,SPDEF,"1.01 fold enrichment (6-mer frequency, TF over GST control)"
same,binding signal,ETV7,"1.1 fold enrichment (6-mer frequency, TF over GST control)"
same,binding signal,ELF5,"1.04 fold enrichment (6-mer frequency, TF over GST control)"
same,binding signal,ETV3,"1.07 fold enrichment (6-mer frequency, TF over GST control)"
same,binding signal,ETV6,"1.09 fold enrichment (6-mer frequency, TF over GST control)"
